Consider 40 compounds from PubChem BioAssay (NCI).

About 83,000 compounds went through this panel and 20% of them were active in at least one assay; those are over-represented in the sample as a whole.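 Cell lines were cultured in 96-well plates, exposed to a single compound concentration, and assessed for percent growth 48 hours later.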 Calls of active or inactive are those of the source. The calls were made as follows: active = growth percent below 10; inactive = the rest.

The subject of this assay is HL-60(TB) leukemia. Nature of the assay: NCI-60 one-dose screen, 48 h (100 = growth as untreated, 0 = no growth, -100 = all killed). Particulars: 10 µM unless noted.
Turning to `Cc1nn(CC(=O)O)c2c1C(=O)CC(C)(C)C2`, the growth was 100% (inactive).

Take `CC[N+](CC)=c1sc2c(s1)C(c1ccc(Cl)cc1)Oc1ccc(Cl)cc1-2` (stereo not given): the growth was -34.3% (active).

As to `O=C(Nc1ccc(Cl)cc1)Nc1ccc(Oc2nncc3ccccc23)cc1`, the growth is 3.65% (active).

With `CC(C)(O)c1cccc(F)c1`, the growth was 70.7% (inactive).

In the case of `C=CC1=C(C)C2=NC1=CC1=NC(=CC3=C(C)C4=C(O)C(C(=O)O)C(=C5NC(=C2)C(C)C5CCC(=O)O)C4=N3)C(CC)=C1C` (stereo not given), the growth is 89.4% (inactive).

For the compound `CC(C)CCOc1ccc(-c2n[nH]c(C(F)(F)F)c2-c2cncc(C#N)c2)c(O)c1`, the growth was 3.64% (active).

In the case of `C=C1C(=O)O[C@@H]2C3C(=C(C)CC[C@@H]12)CC1O[C@]13C` (stereo not given in full), the growth is 77.6% [6.75 µM] (inactive).

As for `COc1cccc(N=Nc2cccc(OC)c2)c1`, the growth was 66.9% (inactive).

As for `C(=C\c1nccc2c1[nH]c1ccccc12)/c1ccccc1`, the growth was 55.5% (inactive).

Consider `Cc1cnc(NC(=O)Nc2cc(Br)c(C)cc2OC[C@@H]2CNCCO2)cn1`, for which the growth was -25.3% (active).

`CCCCCOc1ccc(C(=O)/C(Br)=C/C(=O)O)cc1`: the growth was 69.3% (inactive).

As to `O=C1CC(=O)N(c2ccccc2)O1`, the growth is 103% (inactive).

Regarding `CC1=CNNc2c3ncnc-3ncn21`, the growth is 99.8% (inactive).

For the compound `CC(N)C(Cc1ccc(Cl)cc1)c1ccc(Cl)cc1` (stereo not given), the growth was 25.9% (inactive).

On to `COc1ccc(Cn2cc(C(=O)N=Nc3c(O)[nH]c4c(C)cccc34)nn2)cc1`, for which the growth is 78.9% (inactive).

Turning to `NC1=C(/C(N)=N/O)C(c2ccccc2)c2ccc3ccccc3c2O1` (stereo not given), the growth was -19% (active).

With `CCOC(=O)/C(=C(\C)N)C1CC(=O)NC1=O` (stereo not given), the growth was 99.9% (inactive).

For `CCN(CC)c1ccc2nc3c4ccccc4c(=NC(=O)c4ccccc4-c4c5ccc(N(CC)CC)cc5[o+]c5cc(N(CC)CC)ccc45)cc-3oc2c1`, the growth is -69.7% (active).

In the case of `Cc1ccc(N=Nc2ccccc2)cc1`, the growth was 85.8% (inactive).

Regarding `O=C(/C=C/c1cccc(O)c1)c1cccc(-n2cc(-c3ccc4ccccc4c3)[nH]c2=O)c1`, the growth is -21.5% (active).

For `Nc1ccc(Nc2nccc(-c3ccc4ccccc4c3)n2)cc1`, the growth is 21.2% (inactive).

Consider `COc1cc2nc(-c3ccc(Cl)cc3)cc(OCCCN3CCOCC3)c2cc1OC`, for which the growth is 27% (inactive).

In the case of `O=C(NCCO)Nc1ccc(-c2nc(N3CCOCC3)c3cccn3n2)cc1`, the growth is 24.2% (inactive).

In the case of `CCCn1c(N)c(C(=O)CNc2ccc(I)cc2)c(=O)[nH]c1=O`, the growth was -5.9% (active).

Regarding `O=C1Nc2ccc(Cl)cc2/C1=C\c1c(-c2ccc(F)cc2)nc2ccccn12`, the growth was -37.7% (active).

For `COc1cc(-c2nn(-c3ccc(NC(=O)c4ccc(Cl)c(Cl)c4)cc3)cc2-c2ccncc2)ccc1Cl`, the growth was 33.8% (inactive).

For `CS(=O)(=O)c1nccc(-c2c(-c3cccc(OCCN4CCOCC4)c3)nc3sccn23)n1`, the growth was 66.4% (inactive).

With `COc1cc(-c2nc(SCCC(C)C)nc(Nc3ccc(F)cc3)c2C#N)cc(OC)c1OC`, the growth was 84.9% (inactive).

`O=C(O)C(=Cc1c2ccccc2cc2ccccc12)C(=O)O`: the growth is 110% (inactive).

Regarding `C=CCOC(=O)C(=O)OCC=C`, the growth was 68.7% (inactive).

As for `N#Cc1c(-c2ccc(Cl)cc2)csc1NC(=O)Nc1ccc(Cl)c(C(F)(F)F)c1`, the growth is -34.2% (active).

In the case of `O=C(CSc1nc2ccc([N+](=O)[O-])cc2[nH]1)Nc1ccc([N+](=O)[O-])cc1`, the growth was 12.7% (inactive).

As for `CCOc1ccc(I)cc1`, the growth is 128% (inactive).

As to `CCNCCNc1cc(-c2cccc(C(F)(F)F)c2)c(C#N)c2nc3ccccc3n12`, the growth was -58.7% (active).

In the case of `O=C(CN1CCOCC1)Nc1ccc2ncnc(Nc3ccc(Oc4cccc(F)c4)c(Cl)c3)c2c1`, the growth was 84.5% (inactive).

Turning to `COc1ccc2oc(=O)cc(CN3C(=O)S/C(=C\c4ccc(Cl)cc4)C3=O)c2c1`, the growth is 89.5% (inactive).

In the case of `COc1cccc(-c2nn(C)c3sc(C(=O)NCCN4CCN(c5ccccc5F)CC4)cc23)c1`, the growth was 8.08% (active).

On to `CN(C)c1ccc(/C=C/C2=[N+](C)c3ccccc3C2(C)C)cc1`, for which the growth is -18.4% (active).

Turning to `CC(C)N=C1CCCC1C(=S)SSC(=S)C1CCCC1=NC(C)C` (stereo not given), the growth was 75.8% (inactive).

For `CC(c1cc(Cl)ccc1O)c1cc(Cl)ccc1O`, the growth was 34.1% (inactive).
